This is a sample that favours compounds with a hit; in the whole collection about 2.1% have one here.
HIV Env fusion = inhibitors of HIV-1 Env-driven cell-cell fusion, primary screen, HeLa-JRFL effector, CEM21 target cells, luciferase; inhibition, % at 12.3 µM; hit rate 1.1% among 360,000; AID 651610, 2012;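 active = mean replicate inhibition score of at least 50 and every replicate individually at or above 50; inconclusive = only one of the two criteria met; inactive = mean below 50 and not all replicates reaching 50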;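 note: 0% = plate neutral controls and 100% = maraviroc near 300 nM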
NSD2 HMT inh = NSD2 histone methyltransferase inhibitors, primary screen, biochemical, AlphaScreen, single concentration, set 2. NSD2 peptide methylation, 120 min. inhibition, % at 12.5 µM. hit rate 0.54% among 310,000; in the data active = inhibition above about 50%
Target sequence (O96028 whole entry, looked up): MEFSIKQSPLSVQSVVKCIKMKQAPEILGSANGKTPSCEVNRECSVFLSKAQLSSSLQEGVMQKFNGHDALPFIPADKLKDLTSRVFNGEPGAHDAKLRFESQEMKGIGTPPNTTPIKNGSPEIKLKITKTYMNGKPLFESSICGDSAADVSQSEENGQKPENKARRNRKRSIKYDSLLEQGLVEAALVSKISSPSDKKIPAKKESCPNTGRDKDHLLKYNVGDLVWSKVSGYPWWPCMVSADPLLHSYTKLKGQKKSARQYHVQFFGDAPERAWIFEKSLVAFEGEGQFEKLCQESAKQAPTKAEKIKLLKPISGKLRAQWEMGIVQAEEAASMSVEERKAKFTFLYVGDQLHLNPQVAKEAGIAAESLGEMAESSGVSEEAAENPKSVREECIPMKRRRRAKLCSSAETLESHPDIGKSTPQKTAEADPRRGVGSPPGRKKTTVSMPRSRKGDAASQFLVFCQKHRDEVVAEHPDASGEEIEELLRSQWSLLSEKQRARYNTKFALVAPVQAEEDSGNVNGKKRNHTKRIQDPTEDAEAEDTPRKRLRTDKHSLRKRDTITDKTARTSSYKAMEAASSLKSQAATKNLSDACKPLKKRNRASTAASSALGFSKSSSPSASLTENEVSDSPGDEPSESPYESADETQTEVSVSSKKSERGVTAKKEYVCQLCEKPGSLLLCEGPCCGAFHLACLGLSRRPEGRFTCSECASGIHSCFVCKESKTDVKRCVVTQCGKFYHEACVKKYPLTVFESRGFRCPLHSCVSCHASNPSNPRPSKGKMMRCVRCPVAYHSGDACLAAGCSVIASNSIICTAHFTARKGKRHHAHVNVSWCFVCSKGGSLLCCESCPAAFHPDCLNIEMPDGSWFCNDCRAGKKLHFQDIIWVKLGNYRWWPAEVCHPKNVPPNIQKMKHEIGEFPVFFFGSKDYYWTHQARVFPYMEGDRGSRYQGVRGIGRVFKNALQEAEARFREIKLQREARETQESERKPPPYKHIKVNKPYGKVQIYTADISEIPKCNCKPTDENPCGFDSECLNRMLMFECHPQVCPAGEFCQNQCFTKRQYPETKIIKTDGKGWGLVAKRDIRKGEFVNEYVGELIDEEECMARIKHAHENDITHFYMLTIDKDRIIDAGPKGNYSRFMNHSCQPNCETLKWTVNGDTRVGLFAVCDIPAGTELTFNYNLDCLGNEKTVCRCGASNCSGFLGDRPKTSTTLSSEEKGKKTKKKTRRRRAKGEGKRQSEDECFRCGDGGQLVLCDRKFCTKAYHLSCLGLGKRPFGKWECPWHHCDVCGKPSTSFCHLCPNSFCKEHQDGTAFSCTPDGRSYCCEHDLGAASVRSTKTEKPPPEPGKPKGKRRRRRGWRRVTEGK
INS-1E GSIS act = GLuc luminescence reporter in INS-1E cells, primary screen for activators of glucose-dependent secretion of insulin; INS-1E GLuc reporter insulin secretion, 2-3 h; activation, % at 16.6 µM; hit rate 0.61% among 370,000; AID 743287, 2014;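 active = lowest replicate activation of at least 40%, so every replicate reaches that level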;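 note: 0% = median of neutral control wells and 100% = median of IBMX positive control wells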
PGC1a acetyl inh = inhibitors of PGC1a acetylation signal, primary screen, cell-based, U2OS, AlphaScreen, inhibitor mode; inhibition, % at 15.6 µM; AlphaScreen anti-acetyl-lysine; with virally co-expressed GCN5 acetyltransferase; hit rate 0.17% among 350,000;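 active = every replicate shows inhibition of at least 40%; inconclusive = mean inhibition at least 40% but some replicate below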;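 note: 0% = neutral control wells and 100% = positive control wells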
MLL AF4-AF9 inh = inhibitors of AF4 peptide binding to AF9, primary screen, biochemical, AlphaScreen, biotin-AF4 peptide, FLAG-AF9, single point | Protein AF-9 (Homo sapiens), P42568 | inhibition, % at 10 µM | hit rate 0.47% among 350,000;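 active = every replicate reaching a set inhibition limit, whatever the replicate mean, cut at about 25% in these data; inconclusive = mean inhibition reaches that limit but some replicates miss it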;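 note: 0% = plate neutral control median and 100% = total signal loss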
* = called active by the depositor; ? = inconclusive; / = not tested or not shown; ! = not confirmed by another sample; [ ] = remark or other dose.

SMILES | HIV Env fusion | NSD2 HMT inh | INS-1E GSIS act | PGC1a acetyl inh | MLL AF4-AF9 inh
Cc1ccc2c(c1)N(C(C)C(=O)NCc1cccs1)C(=O)CO2 (stereo not given) | 5 | -10 | 51* | 1 | -18
COc1ccc2c(c1)CCc1sc(NC(=O)c3ccc(C)cc3)nc1-2 | / | / | / | -26 | /
CC1(C)CC[C@]2(C(=O)n3ccnc3)CC[C@]3(C)[C@H](C(=O)C=C4[C@@]5(C)C=C(C#N)C(=O)C(C)(C)[C@@H]5CC[C@]43C)[C@@H]2C1 | 109* | -1 | -26 | / | -1
Cc1c(Br)c(=O)oc2c(Br)c(O)ccc12 | 8 | 18 | 14 | -3 | 3
C[C@@H]1CN([C@@H](C)CO)C(=O)c2cc(C3=CCCCC3)cnc2O[C@H]1CN(C)C(=O)NC1CCCC1 | -10[16.7 µM] | / | -8 | -5 | -2
O=C(CCN1C(=O)/C(=C\c2ccccc2F)SC1=S)N1CCOCC1 | 30 | -5 | 42* | -4 | 3
C[C@@H]1CCCCO[C@H](CN(C)CC2CC2)[C@@H](C)CN([C@H](C)CO)C(=O)c2cc(NC(=O)Nc3ccc4c(c3)OCO4)ccc2O1 | 6[16.7 µM] | / | -2 | -2 | 25*
COC(=O)c1ccc(N2CCc3ccccc32)c([N+](=O)[O-])c1 | 10 | 25 | -1 | 7 | 33*
Cc1ccccc1-c1csc(C(O)c2ccc(F)cc2)n1 (stereo not given) | -29 | -2 | -23 | -15 | -2
CCCCOc1ccc(SCCCN2CCOCC2)cc1 | 18 | 3 | 58* | 6 | 3
COc1cc(NC(=O)NCc2ccco2)ccc1-c1ccc(NC(=O)NCc2ccco2)cc1OC | -50 | 23 | 9 | 48* | -2
O=C(Nc1cccc(S(=O)(=O)N2CCCCCC2)c1)c1cncc(Br)c1 | 56* | / | / | -9 | -2
O=c1cc(Cl)[nH]c(=O)n1Cc1ccc(F)cc1 | 2 | 2 | 7 | -25 | -3
COc1ccc2c3c(n(C)c2c1)[C@H](CO)N(C(=O)C1CCOCC1)CC31CCN(Cc2cccc(F)c2)CC1 | 55*[16.7 µM] | / | -16 | / | -2
CCOC(=O)c1c(C)oc2c1c(C(c1ccccc1)N1CCOCC1)c(O)c1ccccc12 (stereo not given) | -362 | 0 | / | / | /
COc1cc(S(=O)(=O)N(Cc2cccs2)CC2CCCO2)ccc1-n1cnnn1 (stereo not given) | / | -2 | -6 | -2 | 1
COc1ccc2[nH]c(=O)c(CN(Cc3cccs3)Cc3nnnn3Cc3ccccc3)cc2c1 | 98* | 0 | / | / | /
Fc1ccc(N2CCN(C3=Nc4cccc5cccc3c45)CC2)cc1 | -17 | -1 | -27 | -3 | 32*
Cc1cc(NC(=O)CSc2nc3ccccc3c(=O)n2Cc2ccc(F)cc2)no1 | 0 | 0 | / | / | /
CC(C)C(NC(=O)c1ccccc1F)C(=O)OCC(=O)c1ccc(F)cc1 (stereo not given) | -1 | -2 | -8 | -15 | -2
O=C(C[C@@H]1C[C@H]2c3cc(NC(=O)c4ccc5c(c4)OCO5)ccc3O[C@H]2[C@@H](CO)O1)NC1CCCC1 | 7[16.7 µM] | / | -15 | -7 | -1
COc1ccc(N2CC(O)=C(c3nc(-c4ccc(Cl)cc4)cs3)C2=N)cc1 | 6 | 1 | -11 | -9 | 0
N#Cc1cnn2c(C(F)(F)F)cc(-c3ccccc3)nc12 | 11 | -2 | 44* | / | -4
CO[C@@H]1CN(C)C(=O)c2ccc(NC(C)=O)cc2OC[C@@H](C)N(C(=O)C2CCC2)C[C@H]1C | 2[16.7 µM] | / | 0 | 11 | 1
C=CC(=O)Nc1cccc(Oc2ncnc3[nH]cc(-c4cnc5ccccc5c4)c23)c1 | 57* | / | / | 14 | -2
SMILES | HIV Env fusion | NSD2 HMT inh | INS-1E GSIS act | PGC1a acetyl inh | MLL AF4-AF9 inh
COc1ccc(NS(=O)(=O)c2ccc(N3CCCC3)c(NC(=S)Nc3cccc(C)c3C)c2)cc1 | 149* | -2 | -11 | / | /
O=C(c1ccco1)N1CCN(c2nc(C(F)(F)F)nc3c2nnn3Cc2ccccc2)CC1 | 67* | 2 | -29 | / | /
CCn1c(C(C)NC(=O)c2ccc(OC)c(OC)c2)nc2ccccc21 (stereo not given) | 2 | / | -6 | 1 | /
O=C(/C=C/c1ccccc1)Nc1ccc2c(c1)C(=O)NC2=O | -13 | / | -2 | -5 | 50*
CCNC(=O)OC[C@H]1O[C@H](C#Cc2ccc(C(C)(C)C)cc2)C=C[C@H]1O | -2 | 3 | 25 | / | -2
C=CCn1c(SCC(=O)Nc2ccc(-c3nc4ccc(C)cc4s3)cc2)nnc1-c1ccccc1 | / | 3 | 122* | 9 | /
O=C(CCCc1nc(-c2ccccc2Cl)no1)NC1CCCC1 | 66* | 4 | -7 | -5 | -3
Cc1ccc(Cc2c(C)nc3nc(SCC(=O)NCCCN4CCCCCC4)nn3c2C)cc1 | 20 | 11 | -20 | / | 33*
CCOC(=O)C1CCN(C(=O)C(C)(C)NC(=O)Nc2ccc(C(F)(F)F)cc2Cl)CC1 | / | -2 | / | / | /
C/C=C/c1ccc([C@@H]2[C@@H](CO)N3C(=O)CN(C(=O)c4ccncc4)C[C@@H]23)cc1 | / | / | -1 | 3 | -1
CC(C)COP(=O)(c1ccc(N(C)C)cc1)C(O)c1ccc(N(C)C)cc1 (stereo not given) | -5 | 6 | -12 | 2 | 12
CO[C@@H](CN(C)S(=O)(=O)c1ccc(Cl)cc1)[C@H](C)CN([C@@H](C)CO)S(=O)(=O)c1cccc(Cl)c1 | 74*[16.7 µM] | / | -31 | -31 | -1
CCOC(=O)C1CCCN(C(=O)c2ccc(OC)cc2OC)CC1 (stereo not given) | -2 | -2 | / | 0 | -3
CCc1cc(-c2nnn(-c3cc(C(C)C)ccc3C)c2CC)ccc1-c1cn(CCc2c[nH]c3ccccc23)nn1 | 84* | / | -2 | -2 | 3
Cc1ccccc1N(C(=O)c1snc(C(N)=O)c1N)C(C(=O)NC1CCCCC1)c1ccc(O)cc1 (stereo not given) | 17 | -2 | -31 | -14 | 1
C[C@H]1CN([C@@H](C)CO)C(=O)c2cccc(NS(=O)(=O)c3ccccc3)c2O[C@@H]1CN(C)C(=O)Nc1cccc2ccccc12 | 2[16.7 µM] | / | -4 | 5 | 0
COc1ccc(-c2cc(C(F)(F)F)n3nc(C(=O)N4CCN5CCCC5C4)cc3n2)cc1OC (stereo not given) | -9 | -3 | 21 | -8 | 0
CC(C)c1ccc(N2C(=O)C(Cl)=C(N3CCOCC3)C2=O)cc1 | 0 | -3 | -21 | / | 38*
CCc1nnc(NC(=O)C(c2ccccc2)c2ccccc2)s1 | 16 | -2 | 103* | / | -1
CSc1nc2[nH]ncc2c(=O)[nH]1 | -28 | -3 | 27 | 5 | 4
C[C@H]1CN([C@@H](C)CO)C(=O)Cc2cc(NS(=O)(=O)c3ccc(F)cc3)ccc2O[C@@H]1CN(C)Cc1ccc2c(c1)OCO2 | -9[16.7 µM] | / | -6 | -6 | 6
OC(CN1CCCCC1)Cn1c(C(F)(F)F)nc2ccccc21 (stereo not given) | / | 2 | / | -5 | /
CCCNC(=O)[C@H]1[C@H](CO)[C@H]2Cn3c(ccc(-c4cncnc4)c3=O)[C@@H]1N2C(=O)Nc1ccccc1 | 6[16.7 µM] | / | 14 | / | -1
Cc1ccc(NC(=O)CS(=O)CC(=O)N2CCN(C3CCCC3)CC2)cc1 (stereo not given) | 19 | 3 | 7 | -16 | 0
CN(C)CCCNC(=S)NCC(c1ccc(Cl)cc1Cl)c1c[nH]c2ccccc12 (stereo not given) | -1 | 7 | -11 | / | 35*
COc1ccc(-c2ccc3c(c2)[C@@H]2[C@@H](CCN2C(=O)NC2CCCCC2)[C@H](CO)N3C)cc1 | / | / | -3 | 31 | 16
